Hit rate of the full screen: of about 16,000 compounds, about 5,800 (36%) were called active. About 23% were inconclusive and are not listed. This is one part of the list. Unmarked numbers belong to inactive results. The call rests on the fitted dose curve; in most records, active means well fitted curve in the direction sought with a large enough effect; inconclusive means small, poorly fitted or top-dose-only effect, or effect the other way; inactive means no such curve, though single readings can be large or run the other way.
On the % scale 0 is the no-effect control and ±100 the full control effect.

The target in this assay is Cytochrome P450 2C19 (Homo sapiens) (UniProt P33261). Description: Cytochrome panel assay with activity outcomes. The conditions noted are these: recombinant CYP, pro-luciferin dealkylation, luminescence, p450-cyp2c19; series mostly up to 57.1 µM.
Cytochrome P450 2C19 (Homo sapiens), sequence (P33261 whole entry, looked up): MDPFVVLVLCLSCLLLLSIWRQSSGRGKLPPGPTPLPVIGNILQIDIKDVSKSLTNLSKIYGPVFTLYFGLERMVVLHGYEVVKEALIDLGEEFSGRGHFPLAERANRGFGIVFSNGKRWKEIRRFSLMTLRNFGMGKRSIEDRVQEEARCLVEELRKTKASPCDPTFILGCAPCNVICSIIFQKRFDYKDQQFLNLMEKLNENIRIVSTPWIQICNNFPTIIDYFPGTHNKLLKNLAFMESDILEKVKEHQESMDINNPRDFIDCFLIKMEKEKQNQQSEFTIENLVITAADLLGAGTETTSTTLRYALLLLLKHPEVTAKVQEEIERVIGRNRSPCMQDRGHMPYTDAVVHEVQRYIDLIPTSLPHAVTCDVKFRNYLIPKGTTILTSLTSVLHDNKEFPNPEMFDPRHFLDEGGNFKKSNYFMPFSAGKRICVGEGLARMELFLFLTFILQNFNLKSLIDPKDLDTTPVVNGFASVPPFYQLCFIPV
Consider `CCCc1ncc(C[n+]2ccccc2C)c(N)n1`, for which the activity, negative = inhibition was 0.835% [at 25.6 µM]. Same read-out and setting: the figure for `CN1C[C@H](c2ccccc2)C(O)([C@]2(c3ccccc3)CN(C)C[C@@H](c3ccccc3)C2=O)[C@H](c2ccccc2)C1` (stereo not given in full) is 7.29% [at 11.4 µM].

Regarding `CN1[C@@H]2CC[C@H]1CC(OC(c1ccccc1)c1ccccc1)C2` (stereo not given in full), the AC50 result was “inactive”. On the same count and under the same terms, in the case of `CC(=O)c1ccc(NC(=O)C(Cc2ccccc2)NC(=O)c2ccco2)cc1` (stereo not given) it was 15.8 µM (active); in that of `N#Cc1c(SCC(N)=O)nsc1SCc1ccccc1Cl`, 1.12 µM (active); in that of `CC1CSc2nc3sc4c(c3c(=O)n21)CCCC4` (stereo not given), 15.8 µM (active). The same measure, in the same setting: the figure for `COc1ncc2nc(-c3ccc(Cl)cc3)c(=O)n(C[C@H]3CCCO3)c2n1` is 10 µM (active). For `CC(C)(C)OC(=O)[C@H]([C@@H]1N[C@@H](C(=O)O)C(C)(C)S1)N1C(=O)c2ccccc2C1=O`, the activity, negative = inhibition was 36.7% [at 11.4 µM]. In the case of `Cc1ccccc1-c1cc(Nc2ccc(F)cc2)ncn1`, the AC50 was 0.631 µM (active).

For `CS(=O)(=O)N1CCC[C@@]2(CCN(c3ncccn3)C2)C1`, the AC50 entry is “inactive”. On the same count and under the same terms, in the case of `N#Cc1cc2nc(O)c(O)nc2cc1[N+](=O)[O-]` it was “inactive”; in that of `Cc1ccc(CSc2nc3c(c(SCC(=O)O)n2)CCCC3)cc1`, “inactive”. Regarding `CC(C)OC(=O)CC12CN(C)CC(CC(=O)OC(C)C)(CN(C)C1)C2=O`, the AC50 result is “inactive”. On the same count and under the same terms, the entry for `Cc1ccc(-n2cc(C(=O)c3ccc4ccccc4c3O)cn2)cc1` is “inactive”; for `C/C(=N\OC(=O)c1ccc(F)cc1)c1nccs1` it is 17.8 µM (active); for `CN(C)c1ncc2nc(-c3ccc(F)cc3)c(=O)n(Cc3cccs3)c2n1` it is “inactive”. For the molecule `CC(C)c1ccc(CN(C(=O)C2COc3ccccc3O2)C2CCS(=O)(=O)C2)cc1` (stereo not given), the half-maximal activity concentration (AC50) is 10 µM (active). With `O=C(c1ccco1)N1CCC2(CCCN(Cc3ccccc3)C2)CC1`, the AC50 result was “inactive”. Same read-out and setting: the figure for `O=C1Nc2ccc([N+](=O)[O-])cc2C1(O)N1CCCCCC1` (stereo not given) is 10 µM (active). The same measure, in the same setting: the entry for `CN1C(=O)CC[C@@H]1c1cccnc1` is “inactive”; for `O=C(NCCCN1CCc2ccccc2C1)C1CCN(S(=O)(=O)N2CCCC2)CC1` it is “inactive”; for `CN(C)[C@@H]1C(=O)C(C(N)=O)=C(O)[C@]2(O)C(=O)C3=C(O)c4c(O)ccc(Cl)c4[C@H](O)[C@H]3C[C@@H]12` it is “inactive”. On the same count and under the same terms, the figure for `C=CCn1c(=O)c2c(nc(Br)n2Cc2ccccc2Cl)n(C)c1=O` is 0.794 µM (active); for `CS(=O)(=O)N1CCC2(CCCN(c3ncccn3)C2)CC1` it is “inactive”; for `CSc1ccc(NC(=O)NCCN2CCc3ccccc3C2)cc1` it is 15.8 µM (active).
